# Assay outcomes deposited in PubChem by National Center for Advancing Translational Sciences (NCATS).
# Shown are actives, neighbours in structure and some others; about 19% of the full set was active somewhere.
# ELG1 repair inh – qHTS screen for small molecules that inhibit ELG1-dependent DNA repair in human embryonic kidney (HEK293T) cells expressing luciferase-tagged ELG1. Potency, µM (titrated, usually from 46.1 µM), inactives show at the highest dose activity change, negative = inhibition, hits mostly inhibitors. 2.3% of 330,000 active. HEK293T ELG1-luciferase reporter, luminescence, 16 h; DNA damage induced by 5-fluorouridine; further: potency means the concentration at half of the fitted maximal effect; nearly all actives have a fitted effect of over 55% in size
#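 DMSO vehicle served as the neutral condition. Each well held 2,000 cells given 5-fluorouridine plus compound; after 16 hr at 37 °C/5% CO2, ONE-Glo was added and luciferase measured 30 min later.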
# HT1080NT lethal – qHTS for induction of synthetic lethality in tumor cells producing 2HG: qHTS for the HT-1080-NT fibrosarcoma cell line; HT-1080-NT fibrosarcoma viability, CellTiter-Glo ATP luminescence, 48 h; Potency, µM (titrated, usually from 46.1 µM), for the others: at the top dose activity, negative = less viability, most hits filed as cytotoxic; 1.6% of 360,000 active; AID 686970, 2013;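 further: NT is the 2HG producing partner of a matched IDH1 knockdown line; potency means the concentration at half of the fitted maximal effect; 0% = DMSO-treated cells and -100% = media-only wells without cells; nearly all actives have a fitted effect of over 55% in size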
#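 750 cells/well, RPMI + 5% FBS; 2 h settle, compound pin-transfer, 48 h at 37 degrees C. CellTiter-Glo 10 min RT, luminescence. Normalized to DMSO and media-only wells.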
# DT40 TDP1 no CPT – qHTS for Inhibitors of human tyrosyl-DNA phosphodiesterase 1 (TDP1): qHTS in cells in absence of CPT. DT40 Tdp1-/- hTDP1 cells, no CPT, ATP luminescence, 48 h. Potency, µM (titrated, usually from 46.2 µM), for the others: at the highest dose activity change, negative = growth inhibition, hits mostly inhibitors. 15% of 420,000 active. AID 686978, 2013; further: potency means the concentration at half of the fitted maximal effect; nearly all actives have a fitted effect of over 55% in size
#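 Growth kinetics read by CellTiter-Glo luminescence after ≥48 hr at 37 °C. Cells: DT40 Tdp1-/- stably carrying human TDP1, 400 per well, compound exposure in the absence of CPT (DMSO vehicle).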
# HT1080 IDH1KD tx – qHTS for induction of synthetic lethality in tumor cells producing 2HG: qHTS for the HT-1080-IDH1KD cell line | HT-1080 IDH1 knockdown viability, ATP luminescence, 48 h | Potency, µM (titrated, usually from 46.1 µM), for the others: at the top dose activity, negative = toxicity, usual class: cytotoxic | 2% of 360,000 active | AID 686971, 2013;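 further: potency means the concentration at half of the fitted maximal effect; 0% = DMSO wells and -100% = cell-free medium wells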
#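 Viability of IDH1-knockdown HT-1080 fibrosarcoma cells was assessed by CellTiter-Glo after 48 h at 37 °C with titrated compound; concentration-effect curves were classified by fit quality and response size.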
# IL-1B inflam inh – qHTS for Inhibitors of Inflammasome Signaling: IL-1-beta AlphaLISA Primary Screen; 4.7% of 360,000 active; THP-1 LPS/ATP IL-1B secretion, AlphaLISA, 16 h; active compounds read low; activity change, % at 57.5 µM; in the data active means activity change below about -50%; inconclusive means mostly about -30% to -49%
#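 THP-1 cells pretreated 1 hr with compounds (up to 57.5 uM final), then stimulated with LPS (250 ng/mL final) plus ATP (1.25 mM final); secreted IL-1B measured by AlphaLISA after 16 hr, decreased signal indicating inhibition.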
# DT40 TDP1 CPT – qHTS for Inhibitors of human tyrosyl-DNA phosphodiesterase 1 (TDP1): qHTS in cells in presence of CPT. chicken DT40 Tdp1-/-;hTDP1 cells + 20 nM CPT, ATP luminescence, 48 h. Potency, µM (series often up to 46.2 µM), without a hit: at the top dose activity change, negative = growth inhibition, most hits filed as inhibitors. 12% of 420,000 active; further: potency means the concentration at half of the fitted maximal effect; nearly all actives have a fitted effect of over 55% in size
#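 Chicken DT40 Tdp1-/- cells stably complemented with human TDP1 were seeded at 400 cells/well in medium containing 20 nM camptothecin, exposed to pin-transferred compounds, and grown at 37 °C for at least 48 hr. Viability was read as ATP luminescence.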
# Numbers without * were called inactive; ? = inconclusive; nt = no result shown; [ ] = another dose, or the depositor's remark. Unless noted, the call rests on the fitted dose curve; in most records, active means well fitted curve in the direction sought with a large enough effect; inconclusive means small, poorly fitted or top-dose-only effect, or another doubt; inactive means no such curve, though single readings can be large; an effect the other way counts as inactive or inconclusive. Unless noted, on the % scale 0 is the no-effect control and ±100 the full control effect.
SMILES,ELG1 repair inh,HT1080NT lethal,DT40 TDP1 no CPT,HT1080 IDH1KD tx,IL-1B inflam inh,DT40 TDP1 CPT
C=Cn1cc[n+](CC(=O)c2cc(C(C)(C)C)c(O)c(C(C)(C)C)c2)c1,?,-27.4%,16.4µM*,-13.7%,-13.5,14.6µM*
Cc1ccc(NC(=O)C2CCN(c3ncnc4sc(C)c(C)c34)CC2)cc1S(=O)(=O)N(C)C,?,-6.5%,9.2µM*,-18.9%,-9.8,13µM*
COc1ccccc1C1C=C(c2ccc(F)cc2)Nc2nc(-c3ccc(Cl)cc3)nn21 (stereo not given),nt,nt,16.4µM*,nt,nt,20.6µM*
O=c1c2c3nc4ccccc4nc3n(/N=C/c3ccco3)c2ncn1CCC1=CCCCC1,?,4.5%,20.6µM*,-2.3%,-29.3,16.4µM*
O=C(NCc1nc2ccccc2[nH]1)C1=C[C@@H](c2ccccc2)C[C@@H](OCCCCO)O1,-6.0%,-14.9%,?,-1.9%,2.0,10.2%
COC(=O)c1cc(=O)nc2sc(-c3ccc(F)cc3)nn12,16.2%,-5.2%,?,-13.9%,-6.2,23.1µM*
COc1ccc(C(=O)NCCn2cc(SCC(=O)Nc3nnc(C)s3)c3ccccc32)cc1,nt,1.8%,?,-4.7%,-13.0,?
COc1ccc(N2CCN(C(=O)c3c(C)oc4ncnc(N5CCCCC5)c34)CC2)cc1,nt,nt,14.6µM*,nt,nt,?
O=C(c1ccc2c3c(cccc13)CC2)C1CCCN(Cc2ccncc2)C1 (stereo not given),?,13µM*,9.2µM*,-6.1%,?,13µM*
COc1ccc(N(CC(=O)N2CCN(c3ccccc3F)CC2)S(=O)(=O)c2c(C)noc2C)cc1,23.1%,-0.2%,?,6.4%,-8.6,?
CCCN1CCc2c(sc(NC(=S)NC(=O)c3ccccc3)c2C#N)C1,?,-10.8%,?,-8.4%,0.0,20.6µM*
Cn1c(=O)c2cc(NC(=O)CCc3cccnc3)ccc2n1Cc1cccc(C(F)(F)F)c1,nt,0.3%,18.4µM*,1.9%,18.9,?
CCOC(=O)c1cc(S(=O)(=O)N2CCN(c3cccc(C)c3)C(C)C2)[nH]n1 (stereo not given),nt,nt,23.1µM*,nt,nt,16.4µM*
COc1ccc(NC(=O)C(NC(C)=O)C(=O)Nc2ccc(F)cc2)cc1 (stereo not given),8.2%,6.5%,-4.9%,8.4%,8.5,-12.5%
c1ccc(-c2nnc(-c3ccccc3)c(-c3c[nH]c4ccccc34)n2)cc1,-5.8%,12.4%,?,10.3%,-7.1,?
N#Cc1c(N)nc(SCc2ccccc2)c(C#N)c1-c1ccco1,?,?,?,8.3%[9.24 µM],-73.0*,?
CC1CCC2(CC1)NC(=O)N(CC(=O)Nc1sc3c(c1C(N)=O)CCC3)C2=O (stereo not given),10.0%,0.0%,-19.7%,0.4%,9.5,?
COc1ccc(CNc2ncc(-c3ccc(F)cc3)n2C)cc1OC,-15.2%,-10.1%,23.1µM*,-9.4%,-11.9,?
O=C1c2cc(S(=O)(=O)NCCO)ccc2-c2ccc(S(=O)(=O)NCCO)cc21,-19.3%,-8.2%,-16.6%,5.8%,-12.8,30.4%
COc1ccc(S(=O)(=O)N2CCCc3ccccc32)cc1OC,?,-20.7%,-16.0%,?,52.6,?
Oc1c(C(Nc2cccc(C(F)(F)F)c2)c2cccnc2)ccc2cccnc12 (stereo not given),-3.5%,-14.8%,?,?,37.8,?
CC1SCC(NC(=O)c2ccc(Cl)cc2)CS1 (stereo not given),?,-20.5%,-8.2%,?,nt,-5.2%
COc1ccc(S(=O)(=O)N(C)C[C@H]2Oc3c(NC(=O)Nc4ccccc4)cccc3C(=O)N([C@H](C)CO)C[C@@H]2C)cc1,nt,-18.1%,?,-8.4%,0.0,?
CC(=O)N1CCCc2ccc(NC(=O)c3ccc(OC(C)C)cc3)cc21,nt,nt,16.4µM*,nt,nt,?
COc1ccc(-c2ccc(C(=O)Nc3ccc(NC(C)=O)cc3)c3occc23)c(C)c1,nt,-2.6%,?,-5.8%,35.2,?
SMILES,ELG1 repair inh,HT1080NT lethal,DT40 TDP1 no CPT,HT1080 IDH1KD tx,IL-1B inflam inh,DT40 TDP1 CPT
O=C(Nc1cccc(F)c1)N1CCC2(CC1)CCN(C(=O)c1ccco1)CC2,nt,nt,?,nt,nt,2.8%
CCOC(=O)N1CCc2c(sc3c2C(=O)NC(c2ccc(C(=O)OC)cc2)N3)C1 (stereo not given),nt,nt,13µM*,nt,nt,7.31µM*
CC(C)NC(=O)Nc1ccc2c(c1)C(=O)N([C@H](C)CO)C[C@H](C)[C@@H](CN(C)Cc1ccc(C(F)(F)F)cc1)OCCCC[C@H](C)O2,nt,7.6%,?,-28.2%,?,20.6µM*
CCOC(=O)c1ccc(N2CN(CCc3ccccc3)CNC2=S)cc1,17.3%,10.1%,?,0.5%,-10.1,16.4µM*
O=C(/C=C/c1ccc(Cl)c([N+](=O)[O-])c1)Nc1ccc(NC(=O)c2ccco2)cc1,?,11.0%,0.0%,10.6%,-4.5,0.6%
O=C(O)CC(NC(=O)Cc1ccc([N+](=O)[O-])cc1)c1ccc2c(c1)OCO2 (stereo not given),-11.4%,-3.6%,-1.9%,?,5.2,5.5%
O=C(NCCN1CCOCC1)c1ccc2c(c1)N(Cc1ccc(Cl)cc1)C(=O)CS2,11.4%,-14.4%,?,?,-7.6,?
CCCNC(=O)c1cc(C2CCCCN2C(=O)c2cc(OC)c(C)c(OC)c2)on1 (stereo not given),nt,14.2%,?,-1.6%,23.1,20.6µM*
Cc1ccc(S(=O)(=O)N2CCN(c3nc(N(C)c4cc(Cl)ccc4O)nc4ccccc34)CC2)cc1,nt,8.2%,?,9.7%,nt,?
COc1ccc(/C(C)=N/NC2=NCCN2)cc1Cl,-2.2%,-16.6%,-18.7%,-8.3%,-73.8*,-11.6%
CCCCn1c(=O)n(CC2CCC(C(=O)NCCCOC)CC2)c(=O)c2sccc21 (stereo not given),nt,nt,-32.1%,nt,nt,-5.1%
